Experimental data taken from PubChem BioAssay AID1346428 (National Center for Advancing Translational Sciences (NCATS), 2018).
Among all 48,000 compounds or so, about 1,200 (2.5%) were called active. Inconclusive results (about 2%) are left out. The list comes from a sample in which actives are over-represented; it also holds similar structures and randomly drawn compounds. A number with no mark means an inactive call.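 The calls were made as follows: active = activation of at least 60% and not above a set upper limit (about 1 call in 100 departs from these limits); inconclusive = activation of 40% to 60%, or above that upper limit; inactive = activation under 40%.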
Also: 0% is about no effect.

What follows are compounds tested against Probable G-protein coupled receptor 32 (Homo sapiens) (UniProt O75388) (assay: qHTS for Agonists of Human Resolvin D1 Receptor DRV1). Settings: CHO-K1 GPR32 beta-arrestin PathHunter luminescence, 90 min; at 76.9 µM; hits give high values; zero percent set by DMSO-only wells.
Sequence of Probable G-protein coupled receptor 32 (Homo sapiens) (O75388 whole entry, looked up): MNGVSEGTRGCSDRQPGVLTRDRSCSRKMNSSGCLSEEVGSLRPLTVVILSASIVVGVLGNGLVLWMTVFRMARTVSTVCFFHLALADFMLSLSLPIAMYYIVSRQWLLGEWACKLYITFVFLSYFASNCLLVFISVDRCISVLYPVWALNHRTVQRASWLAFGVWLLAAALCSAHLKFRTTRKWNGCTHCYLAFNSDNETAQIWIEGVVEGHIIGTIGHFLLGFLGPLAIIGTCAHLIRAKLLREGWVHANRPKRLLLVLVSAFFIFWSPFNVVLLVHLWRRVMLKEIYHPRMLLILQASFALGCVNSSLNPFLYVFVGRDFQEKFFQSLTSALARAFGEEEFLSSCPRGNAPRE
Procedure, shortened: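 Engineered CHO-K1 line co-expressing GPR32-ProLink and EA-beta-arrestin. Compound treatment lasted 90 min at 37 °C. Luminescence was recorded after 1 h with substrate at ambient temperature, relative to DMSO basal wells.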
`COc1ccc(-c2noc(CSc3nc4ccc(C)cc4[nH]3)n2)cc1` gave an activation of 23.5%.
`CSc1ccc(CCNC(=O)c2cnn(-c3ccccc3)c2-n2cccc2)cc1` was tested, and the activation was -2.99%.
In the case of `COc1cccc(CNC(=O)CN2C(=O)CCc3cc(S(=O)(=O)N4CCOCC4)ccc32)c1`, the activation is reported as 0%.
With `O=C(O)CCCc1ccccc1` the activation was 6.7%.
With `CCN(CCCNC(=O)c1cc2cc3cc(OC)ccc3nc2s1)c1ccccc1` the activation was -15.5%.
For `Oc1c(C(c2ccccc2Cl)N2CCOCC2)sc2nc(-c3ccco3)nn12` (centres undefined), the activation was -11.9%.
For `CC(C)C(=O)Nc1nc2c(s1)CC(C(C)(C)C)CC2` (centres undefined), the activation was 63.2% (active).
Compound `COc1ccc(NC(=O)CSc2nc3ccccc3[nH]2)cc1` has an activation of -10%.
`COc1cccc(CNc2nccn(-c3ccc(OC)c(OC)c3)c2=O)c1` gave an activation of -0.901%.
With `O=S(=O)(Nc1ccc2nc(-c3cccc(Cl)c3)oc2c1)c1ccccc1` the activation was 93.4% (active).
With `Cc1csc2nc(COc3ccc(NC(=O)COc4ccccc4)cc3)cc(=O)n12` the activation was 63.9% (active).
Compound `COc1ccc(NC(=O)Cn2c(=O)n(Cc3ccc(C(=O)NCc4ccccc4Cl)cc3)c(=O)c3ccccc32)cc1` has an activation of -4.2%.
In the case of `O=C(Nc1ccc(O)c(-c2nc3ccccc3o2)c1)c1ccc(-c2cccc(Cl)c2)o1`, the activation is reported as 10.7%.
`CCC(=O)N1CCc2cc(S(=O)(=O)NC(Cc3ccccc3)C(=O)NCc3ccc(C)cc3)ccc21` (centres undefined) showed an activation of -14.4%.
Work on `CC(C)NC(=O)c1nn(-c2ccccc2F)nc1CO` yielded an activation of -8.71%.
`COc1ccc(N2C(=O)NC(NS(=O)(=O)c3ccc(Cl)cc3)(C(F)(F)F)C2=O)cc1` (centres undefined) showed an activation of -2.22%.
`Cn1c(=O)n(C)c2cc(NS(=O)(=O)c3ccc(F)cc3)ccc21` gave an activation of 7.69%.
Compound `Cc1cc(F)ccc1NC1(c2ccccc2)C(=O)c2ccccc2C1=O` has an activation of -74.1%.
`COc1ccc(NC(=O)Cn2c(=O)cc(C)c3c(C)nn(-c4cccc(Cl)c4C)c32)cc1OC` gave an activation of -11.5%.
Work on `O=C(CC1Oc2ccc(Cl)cc2NC1=O)NCc1ccccc1` (centres undefined) yielded an activation of -14.9%.
Compound `COc1ccc(OC)c(NC(=O)C2CCCN(S(=O)(=O)c3ccc4c(c3)CCCC(=O)N4)C2)c1` (centres undefined) has an activation of -4.17%.
`Cc1cccc(NC(=O)CSc2ncc(-c3ccccc3)[nH]2)c1C` was tested, and the activation was 93% (active).
With `CCOc1cc(C2c3c(-c4ccc(Br)cc4)n[nH]c3C(=O)N2c2ccc(Cl)cc2)ccc1O` (centres undefined) the activation was 85.1% (active).
With `CCCCCCc1ccc(O)cc1O` the activation was 89.2% (active).
With `CCC(=O)N1CCc2cc(Br)cc(S(=O)(=O)CCC(=O)N3CCN(c4ccc(F)cc4)CC3)c21` the activation was 1.23%.
In the case of `CCOC(=O)C1CCCN(CC(=O)Nc2cc(C)c3c(=O)oc4ccccc4c3n2)C1` (centres undefined), the activation is reported as -11.1%.
In the case of `Cc1cc(C)cc(OC(C)C(=O)Nc2nc3c(s2)CCCC3)c1` (centres undefined), the activation is reported as -14.5%.
Work on `COCCCNC(=O)C1CCC(CNS(=O)(=O)c2ccc(OC)cc2)CC1` (centres undefined) yielded an activation of -7.55%.
`Cn1c(C(=O)Nc2cccc(C(F)(F)F)c2)cc2c(=O)n3ccccc3nc21` gave an activation of 4.29%.
`CCc1ccc(NC(=O)Cn2c(=O)n(CCC(=O)NCc3ccc4c(c3)OCO4)c(=O)c3ccccc32)cc1` was tested, and the activation was -4.89%.
With `O=C(NCCc1ccccc1)c1ccc2c(c1)N(Cc1ccc(F)cc1)C(=O)c1ccccc1S2(=O)=O` the activation was -31.8%.
For `CC(C)c1ccc(NC(=O)c2ccc3c(O)c(S(=O)(=O)c4ccccc4)c(=O)[nH]c3c2)cc1`, the activation was -0.853%.
`CCOc1ccccc1NC(=O)Cn1c(=O)n(Cc2ccccc2)c(=O)c2c(C)c(C(=O)N(C)C)sc21` gave an activation of -24.5%.
`O=C(CCS(=O)(=O)c1ccc2c(c1)NC(=O)CO2)Nc1cccc(C(F)(F)F)c1` gave an activation of 13.3%.
Work on `O=C(CN1c2ccccc2S(=O)(=O)c2ccccc21)Nc1cccc(C(F)(F)F)c1` yielded an activation of 1.8%.
Work on `C=Cc1ccc(Cn2c(C(=O)OC)cc3sc(C)cc32)cc1` yielded an activation of -21.6%.
With `Cc1cc(F)ccc1NS(=O)(=O)c1ccc(-n2cccn2)cc1` the activation was 106% (active).
For `COc1cccc(N=C2SC(C(=O)Nc3cccc(Cl)c3)CC(=O)N2C)c1` (centres undefined), the activation was 68.2% (active).
In the case of `CCOc1cccc(NC(=O)CSc2ncc(-c3ccc(Cl)cc3)[nH]2)c1`, the activation is reported as -15.1%.
With `Cc1ccccc1NC(=O)Cn1cc(C(=O)c2cccs2)c2ccccc21` the activation was -6.21%.
Compound `CCOC(=O)c1ccc(CN(Cc2ccccc2)S(=O)(=O)c2ccc(Cl)cc2)cc1` has an activation of -16.7%.
`CCCCNC(=O)c1cc(-c2ccc(Cl)c(Cl)c2)on1` showed an activation of 8.61%.
`CC1CCCN(Cc2c(O)ccc3c(=O)c(Oc4ccc(C(C)(C)C)cc4)c(C(F)(F)F)oc23)C1` (centres undefined) was tested, and the activation was 64.7% (active).
Work on `Cc1ccsc1CN(C(=O)c1oc2ccc(Br)cc2c1C)C1CCS(=O)(=O)C1` (centres undefined) yielded an activation of -26.5%.
`Cc1ccc(OCC(=O)Nc2ccc(Cl)c(-c3nc4ccccc4[nH]3)c2)cc1C` was tested, and the activation was 70.6% (active).
`O=C(NC1CC(=O)N(c2ccc(F)cc2)C1)C1CCCCC1` (centres undefined) showed an activation of -2.56%.
In the case of `CCOC(=O)c1ccc(NC(=O)C2CCN(S(=O)(=O)c3ccc4c(c3)CCCC(=O)N4)CC2)cc1`, the activation is reported as 68.9% (active).
`CN(Cc1ccco1)S(=O)(=O)c1nnc(NC(=O)c2ccccc2)s1` gave an activation of 18.1%.
In the case of `Cc1cc2nc(-c3ccc(NC(=O)c4cc5ccccc5o4)cc3)oc2cc1C`, the activation is reported as -3.47%.
`COc1cccc(C(=O)NC2(C(F)(F)F)C(=O)Nc3c2c(=O)[nH]c(=O)n3-c2ccc(C)cc2)c1` (centres undefined) showed an activation of -5.74%.
`Cc1nc2ccc(S(=O)(=O)NC(C(=O)NCc3ccccc3Cl)C(C)C)cc2s1` (centres undefined) showed an activation of 7.27%.
In the case of `Cc1ccccc1C(=O)Nc1nnc(S(=O)(=O)N(C)c2ccc(Cl)cc2)s1`, the activation is reported as 8.7%.
`CCOCCCNC(=O)c1cn(CC)c2ccc(S(=O)(=O)N3CCc4ccccc4C3)cc2c1=O` showed an activation of 3.07%.
`CC(C)(C)C1CCc2c(sc(NC(=O)c3ccccc3F)c2C(=O)N2CCCCC2)C1` (centres undefined) was tested, and the activation was -35.6%.
Work on `CCN(C(=O)Cn1c(=O)nc(-c2ccccc2)c2cc(Cl)ccc21)c1cccc(C)c1` yielded an activation of -7.41%.
Compound `CC1CCCCN1Cc1c(O)ccc2c(=O)c(-c3cccc(Cl)c3)c(C(F)(F)F)oc12` (centres undefined) has an activation of -11.7%.
With `COc1ccc2c(c1)c(N1CCCC1=O)c(C(=O)Nc1ccc(OC)c(Cl)c1)n2C` the activation was 3.27%.
`COc1ccc(CCC(=O)NCc2ccc3c(c2)CCN3C(=O)c2ccc(F)cc2)cc1` showed an activation of -17.6%.
Compound `CCc1ccccc1NC(=O)N1CCN(C(=O)c2nsc3ccccc23)CC1` has an activation of -15.9%.
`COc1cc(OC)cc(C(=O)Nc2ccc3nc(Nc4cccc(C(F)(F)F)c4)cc(C)c3c2)c1` was tested, and the activation was -9.34%.
`CCOc1ccc(NC(=O)c2c(NC(=O)Cc3ccccc3)sc3c2CCC(C)C3)cc1` (centres undefined) gave an activation of -11.2%.
In the case of `Cc1cc(N2CCN(c3cccc(C(F)(F)F)c3)CC2)n2nc(-c3ccccc3)nc2n1`, the activation is reported as -14.2%.
For `CCC(C)c1ccc2oc(-c3ccc(NC(=O)c4cc5ccccc5o4)cc3)nc2c1` (centres undefined), the activation was -0.177%.
In the case of `Cc1ccc(C)c(Oc2c(C(F)(F)F)oc3c(CN4CCN(C)CC4)c(O)ccc3c2=O)c1`, the activation is reported as -14.3%.
`CN(Cc1ccccc1)C(=O)c1cn(C)c2ccc(S(=O)(=O)N3CCCCC3)cc2c1=O` gave an activation of 13.1%.
For `CSc1ccccc1-c1nnc(NC(=O)c2ccc3c(c2)OCCO3)o1`, the activation was -21.8%.
Work on `Cc1cccc(N2CCN(C(=O)c3cnc(N4CCCC4)nc3C)CC2)c1C` yielded an activation of 36.6%.
In the case of `CCCn1ccc2c(OCC(=O)NCc3ccc(F)cc3)cccc2c1=O`, the activation is reported as 76.6% (active).
In the case of `CC(C)Oc1ccc(NC(=O)c2cc3ccccc3o2)cc1`, the activation is reported as 63.5% (active).
Work on `Cc1ccc(NC(=O)CSc2nc3c([nH]c4ccccc43)c(=O)n2-c2ccccc2)cc1Cl` yielded an activation of -26.8%.
`O=c1c2ccccc2n(Cc2cccc(Cl)c2)c(=O)n1Cc1ccccc1` gave an activation of -10.4%.
`CCNC(=O)CC1C(=O)N(c2ccc(F)cc2)C(=O)N1Cc1ccc(C)cc1` (centres undefined) gave an activation of 0.37%.
Compound `CCCCn1cc(S(=O)(=O)c2ccc(OCC)cc2)c(=O)c2cc(OC)c(OC)cc21` has an activation of -26%.
`COc1cccc(NC(=O)c2csnn2)c1` gave an activation of 10.9%.
For `COc1ccc(CNC(=O)Cc2coc3ccc(C(C)C)cc23)cc1`, the activation was -15.8%.
`CN(CC(=O)Nc1cccc(C(F)(F)F)c1)S(=O)(=O)c1cccs1` was tested, and the activation was 67.5% (active).
`O=C(CCS(=O)(=O)c1cc(Br)cc2c1N(C(=O)C1CC1)CC2)Nc1ccc(C(F)(F)F)cc1` showed an activation of -8.56%.
With `CCn1cc(C(=O)NCc2ccccc2)c(=O)c2cc(S(=O)(=O)N3CCCCC3)ccc21` the activation was 0.542%.
In the case of `Cc1ccc(S(=O)(=O)N2CCCc3cc(NS(=O)(=O)c4cc(C)ccc4C)ccc32)cc1`, the activation is reported as -16.6%.
In the case of `Cc1[nH]c2ccccc2c1C(c1ccccc1)c1cccs1` (centres undefined), the activation is reported as 73.6% (active).
Compound `O=C(NCCc1csc(-c2ccc(C(F)(F)F)cc2)n1)C(=O)Nc1ccc(F)c(Cl)c1` has an activation of -7.23%.
With `CCCCN(C)CCCNC(=O)CN1N=C(c2ccc(OC)cc2)CCC1=O` the activation was 11.3%.
`Cc1oc2ccc(O)c(CN3CCC(C)CC3)c2c1C(=O)Nc1ccccc1` gave an activation of 17.2%.
`COc1cc(CNCCSc2nnnn2C)ccc1OCc1ccc(Cl)cc1Cl` was tested, and the activation was 60% (active).
